Screens: PubChem, several laboratories
Rows were chosen to be rich in hits. Some 3.2% of all compounds tested hit in one or more screens of this group.
CHT inh – inhibitors of human choline transporter CHT; CHT-expressing cells, membrane potential dye, choline response; stronger effect = lower value; B-score at 10 µM; hit rate 0.86% among 310,000; AID 488975, 2010;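 active = B-score over 3 SD under the library average, and starting fluorescence ratio not unusually high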;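 note: choline stimulus applied at its EC90 after an EC20 pre-addition; B-score computed on integrated fluorescence ratio after choline addition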
CHT PAM – CHT positive allosteric modulators, primary screen, cell-based, membrane potential dye, choline EC20. High affinity choline transporter 1 (Homo sapiens), Q9GZV3. CHT-expressing cells; stronger effect = higher value; LV-AA mutant CHT in HEK293 cells. B-score at 10 µM. hit rate 0.49% among 310,000. AID 488977, 2010;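 active = initial fluorescence not abnormally high and integrated response B-score, plate-corrected, over 3 SD above library mean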
TMEM16A inh – TMEM16A chloride channel inhibitors, primary screen, cell-based, HTS | Anoctamin-1 (Mus musculus), Q8BHY3 | HEK293 TMEM16A/YFP iodide influx fluorescence, ionomycin | hit rate 1.2% among 310,000 | normalized B-score (activity score, 25-100; higher = stronger inhibition) at 10 µM | AID 588511, 2011;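 active = ratio plate-corrected score three or more library SD toward inhibition, starting fluorescence score within five deviations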;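 note: score derived from kinetic fluorescence span divided by baseline fluorescence per well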
PHOSPHO1 inh – PubChem AID 1565 | Phosphoethanolamine/phosphocholine phosphatase (Homo sapiens), Q8TCT1 | recombinant PHOSPHO1, absorbance phosphatase assay | inhibition, % at 13.3 µM | hit rate 1.1% among 290,000; in the data active = inhibition above about 60%
HDAC3 inh – HDAC3 deacetylase inhibitors, primary screen, biochemical, fluorescence, cell-free homogeneous; Histone deacetylase 3 (Homo sapiens), O15379; recombinant HDAC3, fluorogenic peptide/trypsin coupled; inhibition, % at 8.3 µM; hit rate 0.15% among 320,000; in the data active = inhibition above about 26%, passing the limit was not always enough; inconclusive = no clear call, values can overlap the other calls
TMEM16A act – TMEM16A chloride channel activators or potentiators, primary screen, cell-based, HTS. Anoctamin-1 (Mus musculus), Q8BHY3. HEK293 TMEM16A/YFP-H148Q/I152L, iodide quench fluorescence; stronger effect = lower value. B-score at 10 µM. hit rate 0.3% among 340,000;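 active = fluorescence-ratio B-score plate-corrected deviation score at least 3 library SD below zero, with starting fluorescence score within 5 deviations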;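 note: channel opened by trigger with iodide after compound preincubation; score built on the fluorescence ratio of max minus min over baseline; more negative score means more quench and so TMEM16A activation or potentiation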
CHT act confirm – CHT activators, confirmation, cell-based, membrane potential dye, duplicate; shares compounds with CHT PAM; CHT-expressing cells, membrane potential dye fluorescence (FDSS); % of choline EC20–EC90 response window; HEK293 expressing CHT LV-AA mutant; choline added at its EC20; activation, % at 10 µM; hit rate 91% among 2,500; AID 504833, 2011;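 active = primary screen active, with duplicate mean activation above negative control mean plus 3 SD, cut at about 11% in these data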
HEK293 MP dye – membrane potential response in parental HEK293 cells, counter-screen for CHT activator project, cell-based, membrane potential dye. ratio readout change at 10 µM, hits read low. shares compounds with CHT PAM. membrane potential dye fluorescence (FDSS); measured after EC20 choline addition. hit rate 62% among 2,500;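 active = duplicate-averaged ratio beyond 3 SD from buffer wells, up or down, though filed actives are nearly all decreases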
* marks the source's active call; other numbers are inactive results; i = inactive; ? = inconclusive; . = no result given.

SMILES	CHT inh	CHT PAM	TMEM16A inh	PHOSPHO1 inh	HDAC3 inh	TMEM16A act	CHT act confirm	HEK293 MP dye
CC(C)C(=O)N1CCC2(CC1)Oc1ccc(Cl)cc1C(=O)C21CC(c2ccccc2)=NO1 (centres undefined)	i	i	i	22	7	i	6	i
CCOC(=O)c1c(C)n(-c2ccc(OC)cc2)c2ccc(O)c(CN(C)C)c12	i	6.5*	i	-17	9	i	9	-26*
Cc1ccc(CC(=O)Nc2ccc(C(=O)N3CCCCC3)cc2)cc1	i	i	i	-42	-2	i	.	.
Cc1cc([N+](=O)[O-])nn1CC(=O)NCCCn1ccnc1	i	i	i	24	-1	i	.	.
NCCCC[C@H]1CN=C(N)N1CCCCC1CCCCC1	i	11*	i	.	1	i	47*	-51*
CN(CCNC(=O)c1cn(C)c2ccc(S(=O)(=O)N(C)C)cc2c1=O)CCc1ccccc1	i	i	i	5	-5	i	23*	-26*
COc1ccc(-n2c(COc3cccc4ccccc34)nnc2SCC#N)cc1	i	i	i	-11	7	.	.	.
COC(=O)C1=C(C)NC(=O)/C1=C\c1cc(C)n(-c2c(C)cccc2C)c1C	i	i	i	9	1	i	16*	i
Cc1cccc(C)c1OCC(=O)Nc1ccccc1C(=O)N1CCOCC1	i	i	i	47	5	i	.	.
O=C(N/N=C/c1cccs1)c1cc(-c2ccncc2)nc2ccccc12	i	i	i	-12	0	i	44*	i
Cc1nc2ccccn2c1C(=O)N/N=C/c1ccc([N+](=O)[O-])o1	i	i	i	36	0	i	31*	-39*
CNC(=O)NC(=O)COC(=O)CCc1nc(=O)c2ccccc2n1C	i	i	i	0	-2	i	.	.
C=CCOc1cccc(/C=N/NC(=O)CN(c2cc(Cl)ccc2OC)S(=O)(=O)c2ccc(C)c([N+](=O)[O-])c2)c1	i	i	i	-7	?	i	7	i
Cc1cc(Oc2ccc3ccccc3c2)nc(SCC(=O)c2ccccc2)n1	i	8*	i	-7	0	i	53*	i
O=C(c1ccc(CS(=O)c2ccccc2Cl)o1)N1CCN(c2ccccc2)CC1 (centres undefined)	i	6.4*	i	42	6	i	17*	i
Cc1cccn2c(=O)c(C=C(C#N)C#N)c(N3CCN(C)CC3)nc12	i	8.5*	i	35	3	i	56*	-65*
O=C(NCC(c1ccco1)N1CCCC1)c1ccccc1Sc1ccc(C(F)(F)F)cc1[N+](=O)[O-] (centres undefined)	i	i	i	.	3	i	26*	i
CCOc1ccc(C(=O)Nc2cc(C)on2)cc1OCC	i	i	i	13	7	i	46*	-35*
COc1ccc(S(=O)(=O)Nc2ccc(F)cc2)cc1N(C)S(=O)(=O)c1ccc(Cl)cc1	i	i	i	-9	8	i	.	.
O=C(COc1ccc(-n2ccnc2)cc1)Nc1cccc(F)c1	i	i	i	-5	0	i	.	.
COc1ccc(S(=O)(=O)N2CCCCCC2)cc1C(=O)N(C)Cc1c(F)cccc1Cl	.	.	.	.	2	i	.	.
Cc1c(C(=O)N/N=C/c2ccc(O)c(Br)c2)sc(N)c1C#N	i	i	i	6	1	i	.	.
O=C(c1cc([N+](=O)[O-])ccc1N1CCOCC1)N1CCN(c2ccccc2)CC1	i	12*	i	22	-2	i	48*	i
C=CCOC(=O)C1=C[C@@H](c2coc3ccccc3c2=O)C[C@@H](OCCCCO)O1	i	i	i	.	6	i	.	.
CCn1c(CNC(=O)Cc2ccc(OC)cc2)nnc1SCCOc1ccccc1	i	i	i	7	1	i	.	.
SMILES	CHT inh	CHT PAM	TMEM16A inh	PHOSPHO1 inh	HDAC3 inh	TMEM16A act	CHT act confirm	HEK293 MP dye
Cc1cccc(N2CCN(Cc3nc(-c4ccccc4Cl)oc3C)CC2)n1	i	i	i	2	8	i	.	.
O=C(COC(=O)c1ccc(O)cc1O)Nc1cccc2ccccc12	.	.	.	.	1	i	.	.
O=C(O)c1cc(C(=O)O)cc(-c2ccc(/C=c3/sc4nc5ccccc5n4c3=O)o2)c1	.	.	.	-143	.	i	.	.
O=C(NCCCn1ccnc1)c1cc(-c2ccncc2)nc2ccccc12	i	6.3*	i	32	1	i	60*	-59*
CCOC(=O)c1ccc2c(c1)n(CCCS(=O)(=O)[O-])c(/C=C/c1ccc(Cl)cc1)[n+]2CC	i	11*	i	36	.	i	71*	-86*
CCCCCCCCCCCCCCCC[N+](C)(C)CCN(Cc1ccc(OC)cc1)c1ncccn1	i	i	i	.	63*	i	18*	-60*
COc1ccc(C(c2nnnn2Cc2cccs2)N2CCN(c3ccccc3F)CC2)cc1 (centres undefined)	i	i	i	-7	2	i	31*	i
COC(=O)C1CCN(C(=O)COC(=O)[C@@H]2CC(O)CN2S(=O)(=O)c2ccc3c(c2)OCCO3)CC1 (some centres undefined)	i	i	i	4	6	i	.	.
CCOC(=O)c1cc2c(=O)n3ccccc3nc2n(Cc2ccco2)c1=NC(=O)c1ccc(OC)cc1OC	i	i	i	24	-76	i	21*	-26*
CC(C)C(=O)N1CCN(c2ccccc2NC(=O)c2cccc(Cl)c2)CC1	i	6.6*	i	29	-1	i	18*	i
Cc1ccc(NC(=O)C2CCCN2C(=O)OCc2ccccc2)c(C)c1 (centres undefined)	i	i	i	29	-17	i	.	.
COc1ccc(C(=O)C[n+]2ccccc2/C=N/O)cc1	i	i	i	-23	-5	i	19*	-25*
